PP1 inh = counter-screen for PP5 inhibitors: inhibitors of human PP1-alpha; P62136; purified PP1alpha, OMFP fluorescence; inhibition, % at 6.7 µM; 0.9% of 320,000 active; AID 2235;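 active = inhibition above the mean inhibition of all tested compounds plus 3 SD, computed separately for each screening campaign, cut at about 15% in these data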
PREPL inhibitor = human PREPL enzyme inhibition | recombinant PREPL, fluorescence polarization activity-based probe | inhibition, % at 5.96 µM | Q4J6C6 | 0.68% of 320,000 active;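 note: 0% = enzyme with DMSO and 100% = wells lacking enzyme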
PP5 inh = inhibitors of human protein phosphatase 5 (PP5). P53041. purified PP5c, OMFP substrate fluorescence. inhibition, % at 6.7 µM. 0.18% of 320,000 active. AID 1987;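 active = inhibition above the campaign's mean inhibition across all tested compounds plus 3 SD, cut at about 9.5% in these data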;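 note: 0% = DMSO only and 100% = 100 µM cantharidin control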
Rpn11 block = blocks the human proteasome subunit Rpn11. O00487. human 26S proteasome, Ub4-pepOG fluorescence polarization; 20S core pre-blocked with epoxomicin. inhibition, % at 20 µM. 0.59% of 360,000 active. AID 588493;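 active = inhibition at 20 µM, scaled to each plate's controls, above about 33%, limit read from the data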
NadD block = NadD (S. aureus) enzyme inhibition. purified NadD enzyme, colorimetric absorbance read-out. inhibition, % at 20 µM. 0.78% of 360,000 active. AID 602399; in the data active = inhibition above about 26%
PP1 inh confirm = confirmation of human PP1 phosphatase inhibitors; AID 2358; 52% of 1,900 active; purified PP1alpha, OMFP substrate fluorescence; shares compounds with PP1 inh; inhibition, % at 6.7 µM;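 active = mean PP1 inhibition above a set limit taken from the earlier primary screen, cut at about 15% in these data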
PP5 inh counter = counter-screen for PP1 inhibitors: human PP5 phosphatase inhibition; purified PP5c, OMFP fluorescence; shares compounds with PP1 inh; AID 2360; 4% of 1,900 active; inhibition, % at 6.7 µM;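 active = mean PP5 inhibition over triplicate wells above about 9.5% taken from the earlier PP1 screen, limit read from the data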
PREPL confirm = human PREPL inhibition, confirmation | 67% of 2,000 active | inhibition, % at 5.96 µM | recombinant PREPL, fluorescence polarization activity probe | shares compounds with PREPL inhibitor;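 note: 0% = protein with DMSO and 100% = wells lacking protein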
* = called active by the depositor; · = no result given. In the library only some 2.4% were active in any assay of this set; here they are far more common. Cut-off read from the data, not from the text of the source, unless noted: active = inhibition above about 43%; inactive = the rest.

SMILES	PP1 inh	PREPL inhibitor	PP5 inh	Rpn11 block	NadD block	PP1 inh confirm	PP5 inh counter	PREPL confirm
CCOC(=O)c1cnc(-n2nc(C)cc2C)nc1NCCc1ccccc1	57*	58*	7	0	12	51*	-1	54*
C#CCOCCOCCOCCNc1nc(N2CCN(C(=O)CCCCCCCCCCNC(=O)[C@H]([C@@H](C)CC)n3cc(CCCCCN)nn3)CC2)nc(N2CCN(C(=O)CCCCCCCCCCNC(=O)[C@@H]([C@H](C)O)n3cc(C)nn3)CC2)n1	54*	46*	4	45*	33*	41*	0	33
CCCNC(=O)c1cc(C2CCCCN2S(=O)(=O)c2ccccc2)on1 (centres undefined)	·	·	·	-7	-6	·	·	·
O=C(Cn1cc[n+](CC(=O)c2ccc(Cl)cc2Cl)c1)c1ccc(Cl)cc1Cl	18*	46*	-2	3	1	-11	-2	9
Cc1c(CCOC(=O)CC23CC4CC(CC(C4)C2)C3)sc[n+]1CC(=O)c1ccccc1	26*	28	-2	7	5	-5	-1	·
O=[N+]([O-])c1cc(Cl)cc(/C=N/NC(=S)Nc2ccc(S(=O)(=O)N3CCOCC3)cc2)c1O	19*	46*	3	24	20	19*	0	28
C#CCOCCOCCOCCNc1nc(N2CCN(C(=O)CCCCCCCCCCNC(=O)[C@H](CCCCN)n3cc(C)nn3)CC2)nc(N2CCN(C(=O)CCCCCCCCCCNC(=O)[C@@H]([C@H](C)CC)n3cc(CCCCCN)nn3)CC2)n1	60*	52*	5	67*	51*	28*	-1	45*
Cc1cc2cc(C(c3nnnn3Cc3ccccc3)N3CCc4ccccc43)c(=O)[nH]c2cc1C (centres undefined)	9	6	5	1	28	·	·	·
CCc1ccc2c(c1)C(NC(C)=O)C(=O)N2CCN1CCOCC1 (centres undefined)	41*	3	4	-24	10	36*	-4	·
C#CCOCCOCCOCCNc1nc(N2CCN(C(=O)CCCCCCCCCCNC(=O)[C@H](CCCCN)n3cc(CCCC(=O)O)nn3)CC2)nc(N2CCN(C(=O)CCCCCCCCCCNC(=O)[C@H](CCCN=C(N)N)n3cc(C[C@@H](C)CC)nn3)CC2)n1	42*	44*	1	8	27	12	-2	35
C/C(=N/NC(=O)COc1ccc(C(C)(C)C)cc1)c1ccc(N2CCOCC2)cc1	·	·	·	4	-3	·	·	·
C#CCOCCOCCOCCNc1nc(N2CCN(C(=O)[C@H](Cc3ccc(O)cc3)n3cc([C@@H](N)C(C)CC)nn3)CC2)nc(N2CCN(C(=O)[C@H](Cc3cc4ccccc4[nH]3)n3cc([C@@H](N)CC(C)C)nn3)CC2)n1 (some centres undefined)	20*	56*	2	·	·	-17	-1	48*
CCCCCCCCCCC[N+](C)(C)CC/C=C1/c2ccccc2Sc2ccc(Cl)cc21	39*	45*	5	33	16	9	2	35
Cc1noc(C)c1C(=O)NC1=NCCS1	-13	5	-6	-1	-6	·	·	·
COc1ccc(NC(=O)CSc2nnc3ccc(-c4ccncc4)nn23)cc1OC	-2	-12	-2	1	-6	·	·	·
CN(C)c1ccc(C(=O)c2ccc(O)cc2O)cc1	2	2	-1	-1	7	·	·	·
Cc1ccc(C)c(S(=O)(=O)N2CCN(Cc3ccc(O)c4ncccc34)CC2)c1	31*	9	6	22	12	30*	-7	·
CCOC(=O)c1cnc(-n2[nH]c(C)c(Cc3ccccc3)c2=O)[nH]c1=O	28*	18	0	2	5	15	-4	·
O=c1[nH]n2c(=O)c3c([nH]c2c1N=Nc1cccc(C(F)(F)F)c1)CCCC3	26*	55*	1	-4	27	24*	0	62*
CC(=O)OCCCN1c2ccccc2Nc2nnc(-c3ccccc3)cc21	29*	-7	0	0	-4	28*	-3	·
Cc1ccc(NC(=O)COc2cccc(/C=C3\SC(=S)N(CCC(=O)O)C3=O)c2)cc1Cl	39*	52*	1	3	14	14	4	28
COc1ccc(-c2nnc(SCC(=O)NCc3cccs3)n2C)cc1	2	6	3	-2	0	·	·	·
Cc1nc(CCNC(=O)CC2C(=O)NCCN2Cc2ccccc2)nc2c1CCC2 (centres undefined)	·	·	·	-11	-5	·	·	·
CC(=O)c1ccc(NC(=O)CCOc2cc(C)ccc2C)cc1	3	-19	4	4	-9	·	·	·
O=C(O)c1cc(-c2cc3ccccc3o2)nn1-c1ccccc1	45*	-4	2	20	7	45*	-2	·
Cc1ccc(-n2ncc3c2CC(C)(C)CC3NC(=O)CCc2ccncc2)cc1 (centres undefined)	5	-7	3	-2	-6	·	·	·
Cc1cc(C(=O)NCC(=O)O)c(C)o1	1	3	-1	-2	4	·	·	·
C#CCOCCOCCOCCNc1nc(N2CCN(C(=O)CCCCCCCCCCNC(=O)Cn3cc(CCCCCN)nn3)CC2)nc(N2CCN(C(=O)CCCCCCCCCCNC(=O)[C@H](CO)n3cc(CCCCCN)nn3)CC2)n1	35*	68*	0	-9	14	15	-2	60*
Cc1nc(C)c(C(=O)N2CCCC(C(=O)c3cc(F)ccc3F)C2)s1 (centres undefined)	-1	4	2	-2	-7	·	·	·
O=C(Nc1nc2n(n1)C(c1ccc(Cl)cc1)CC(c1ccc(Cl)cc1)N2)c1ccco1 (centres undefined)	23*	39	4	·	·	16*	-2	·

Bioassay records deposited in PubChem by several laboratories.
